aDG glyco up – alpha-DG glycosylation activation | 0.22% of 360,000 active | Pro5-aDG cells, alpha-DG glycosylation AlphaScreen (IIH6); 0% Pro5, 100% B10-LARGE cell signal | activation, % at 10 µM | AID 624168;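 active = activation of at least 8% versus controls, or a plate z-score of at least 8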;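 also: Pro5 are CHO cells carrying HIG-tagged alpha-DG that lacks glycosylation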
FAS TE block – FAS thioesterase (human) inhibition; recombinant FAS-TE, OMFH fluorogenic substrate, fluorescence endpoint; inhibition, % at 15 µM; AID 602261; 0.67% of 360,000 active;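 active = compounds whose normalised, plate-corrected inhibition of enzyme fluorescence in the single-dose primary screen is 50% or more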;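 also: 0% = DMSO with enzyme and 100% = substrate without enzyme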
beta cell repl – induces beta-cell replication in MIN6 cells; MIN6 cells proliferation, ATPlite luminescence, 48 h; cells starved in 0.2% serum; 100% = growth in 10% serum; proliferation, % at 10 µM; 0.29% of 330,000 active;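 active = compounds whose signal lies at least 3.5 SD above the mean of all wells on their plate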;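 also: 0% = DMSO-treated cells in low-serum medium and 100% = 10% serum control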
TAG inh – reduces triacylglycerol accumulation in H9c2 cells; 0.66% of 230,000 active; inhibition, % at 12.5 µM; Nile Red lipid (TAG) fluorescence; cells loaded with 200 µM oleic acid;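 active = pattern-corrected inhibition of lipid staining of at least 50% with the nuclear-stain viability signal not falling by more than 50%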;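 also: 0% = DMSO wells and 100% = triacsin C control wells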
m-calpain inh – inhibitors of pig calpain II; purified calpain II, fluorogenic peptide substrate, 30 min; inhibition, % at 16 µM; 0.37% of 220,000 active;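 active = inhibition above about 50%, limit read from the data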
Cardio protect – myocardial damage modulation in H9c2 cells; AID 588492; H9c2 cardiomyocytes, H2O2 injury protection, ATPLite, 2 h; protection from H2O2 cell death, % at 20 µM; 0.63% of 360,000 active;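 active = compounds giving at least 50% protection of heart cells from peroxide-induced death in the single-dose screen, raw or plate-pattern-corrected value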;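 also: 0% = DMSO wells with peroxide and 100% = DMSO wells without peroxide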
aDG conf – confirmation of alpha dystroglycan glycosylation activators; shares compounds with aDG glyco up; Pro5-aDG cells, alpha-DG glycosylation, IIH6 AlphaLISA; scaled to LARGE-overexpressing B10 cells as 100%; activation, % at 10 µM (by protocol); 17% of 600 active; AID 651671;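 active = activation of at least 7% in one or more replicates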;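 also: cells exposed to compound for two days before detection; 0% = DMSO-treated Pro5 cells and 100% = DMSO-treated B10-LARGE cells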
Starred values were filed as active, the others as inactive. The list is not random: actives were taken first. Their share in the collection is about 2.3%.

Results for CC(CC(=O)Nc1ccc2c(c1)c(=O)n(C)n2-c1ccccc1F)c1ccccc1 (centres undefined) ?
aDG glyco up: 0.4; FAS TE block: -1.4; TAG inh: -8.7; Cardio protect: 1.0

How did CN(CC(=O)Nc1cccc(F)c1)C(=O)c1cccc(S(=O)(=O)N2CCN(c3ccccc3)CC2)c1 do in these assays?
aDG glyco up: 8.0*; FAS TE block: 13.5; beta cell repl: -3.8; TAG inh: -6.2; Cardio protect: -12.8; aDG conf: -0.7

What do the screens show for `COc1cc(C(=O)C(=O)N2CCC(Cc3ccccc3)CC2)cc2ccccc12`?
aDG glyco up: 10.4*; aDG conf: 0.5

What do the screens show for `Cc1ccn2c(c1)nc(=O)c1cc(S(=O)(=O)N3CCOCC3)ccc12`?
aDG glyco up: -0.2; FAS TE block: -4.2; beta cell repl: -3.9; Cardio protect: 3.3

How did COc1ccc(C)cc1NC(=O)c1nn(-c2ccccc2)cc1OC do in these assays?
aDG glyco up: 2.5*; FAS TE block: 17.8; beta cell repl: -4.0; Cardio protect: 8.0; aDG conf: 1.6

Results for COc1cc2nc(Nc3ccc(C)c(C)c3)nc(N)c2cc1OC ?
aDG glyco up: 0.3; FAS TE block: -4.4; beta cell repl: -7.0; Cardio protect: -2.8

Results for CCCCc1ccc(NC(=O)N2CCN(c3cc(C)nc4ccccc34)CC2)c(C)c1 ?
aDG glyco up: 3.3*; FAS TE block: 2.8; beta cell repl: -5.9; Cardio protect: -2.2; aDG conf: 4.2

How did CC(C)C[C@@H](CN)NC(=O)c1nc[nH]c1C(=O)N[C@@H](CC(C)C)C(=O)CNC[C@H](C)NC(=O)c1nc[nH]c1C(=O)N[C@@H](C)C(=O)O do in these assays?
aDG glyco up: -0.4; FAS TE block: -7.9; TAG inh: 3.2; Cardio protect: 4.7

How did CCOC(=O)C(=CNc1cc(C)nn1-c1ccc(C)cc1)C(=O)OCC do in these assays?
aDG glyco up: 4.7*; FAS TE block: -4.6; beta cell repl: -2.3; TAG inh: -2.4; m-calpain inh: 14.0; Cardio protect: 9.8; aDG conf: 1.1

How did CCN(CC)CCNS(=O)(=O)c1ccc2c3c(cccc13)C(=O)N2 do in these assays?
aDG glyco up: 0.0; FAS TE block: -3.6; beta cell repl: -4.4; Cardio protect: 12.8

Results for c1csc(-c2nc3c4ccccc4c4ccccc4c3[nH]2)c1 ?
aDG glyco up: 5.5*; FAS TE block: 22.7; beta cell repl: -5.5; TAG inh: 9.4; m-calpain inh: -86.5; Cardio protect: -10.1; aDG conf: 3.5

What do the screens show for `COc1ccc2[nH]c3c(N4CCN(Cc5ccc6c(c5)OCO6)CC4)ncnc3c2c1`?
aDG glyco up: 8.3*; FAS TE block: 7.6; beta cell repl: -3.8; TAG inh: -12.3; m-calpain inh: -381.6; Cardio protect: -8.2; aDG conf: 3.5

Results for CN1CC[n+]2cnc3ccccc3c21 ?
aDG glyco up: 6.2*; FAS TE block: -5.2; beta cell repl: -1.1; m-calpain inh: -59.7; Cardio protect: -0.2; aDG conf: -0.8

Results for N#C/C(=C/c1ccncc1)c1nc2ccccc2c(=O)[nH]1 ?
aDG glyco up: 0.0; FAS TE block: -1.0; beta cell repl: -0.6; TAG inh: 5.9; m-calpain inh: -18.9; Cardio protect: -0.8

Results for O=C(CCN1C(=O)COc2ccccc21)NCCCN1CCCC1 ?
aDG glyco up: 6.4*; FAS TE block: -6.2; beta cell repl: -3.7; Cardio protect: -2.2; aDG conf: 1.7

How did COc1ccc(CCNc2ncnc3c2oc2ccccc23)cc1OC do in these assays?
aDG glyco up: 7.4*; FAS TE block: -5.3; beta cell repl: -4.3; m-calpain inh: -18.7; Cardio protect: -25.3; aDG conf: 1.2

How did Cc1ccc(S(=O)(=O)N2C[C@H]3[C@H]4C(=O)N(C5CCCCC5)C(=O)[C@H]4CC(=O)[C@H]3[C@@H]2c2ccccc2F)cc1 do in these assays?
aDG glyco up: 0.0; FAS TE block: 15.4; Cardio protect: 5.2

Results for Cc1cc(C)c(S(=O)(=O)Nc2ncn[nH]2)cc1C ?
aDG glyco up: 0.1; FAS TE block: -2.1; beta cell repl: -3.1; Cardio protect: -3.4

Results for Oc1cccc(/C=N/Nc2nn3cnnc3c3ccccc23)c1 ?
aDG glyco up: -0.1; FAS TE block: -3.2; beta cell repl: -3.6; TAG inh: 1.8; m-calpain inh: -5.6; Cardio protect: 1.1

How did Cc1c(N(C)S(=O)(=O)c2cccc(C(=O)NCc3cccnc3)c2)c(=O)n(-c2ccccc2)n1C do in these assays?
aDG glyco up: -0.1; FAS TE block: -4.6; TAG inh: -8.3; Cardio protect: 8.3

Results for O=C(O)C1CCCCC1C(=O)NCCCCc1ccccc1 (centres undefined) ?
aDG glyco up: -0.2; FAS TE block: -3.8; beta cell repl: -3.0; m-calpain inh: 11.7; Cardio protect: 2.4

How did CC(C)OCCCN(C)C1CCN(S(=O)(=O)c2ccc(-c3cc(C(F)(F)F)no3)s2)CC1 do in these assays?
aDG glyco up: 3.8*; FAS TE block: 3.9; beta cell repl: -7.7; Cardio protect: -3.9; aDG conf: 0.9

Results for COC(=O)c1cccc(NC(=O)CN2C(=O)c3ccccc3C2=O)c1 ?
aDG glyco up: 1.3*; FAS TE block: -3.3; beta cell repl: -1.6; Cardio protect: 1.4; aDG conf: 1.1

What do the screens show for `CCOC(=O)c1cc(-c2ccc(F)cc2)n(CCC(=O)NC2CCN(Cc3ccccc3)CC2)c1C`?
aDG glyco up: 8.4*; FAS TE block: 3.8; beta cell repl: -6.2; m-calpain inh: -19.8; Cardio protect: 20.4; aDG conf: 3.5*

How did Cc1ccc(S(=O)(=O)N2CCN(c3cc4c(cc3[N+](=O)[O-])n(C)c(=O)n4C)CC2)cc1 do in these assays?
aDG glyco up: 0.3; FAS TE block: 10.5; beta cell repl: 0.9; m-calpain inh: -54.6; Cardio protect: 5.6

Results for O=C1c2ccccc2[C@@H]2Cc3csc[n+]3[C@H]12 ?
aDG glyco up: 0.9; FAS TE block: -9.5

How did Cc1ccccc1-c1cccc([C@@H]2C[C@H]3[C@H](CON3C)CN2S(=O)(=O)c2ccccc2C)c1 do in these assays?
aDG glyco up: 6.0*; FAS TE block: 17.4; TAG inh: -1.7; Cardio protect: 5.1; aDG conf: 0.2
